# Reference: PubChem BioAssay (NCI)
# About 79,000 compounds went through this panel and 15% of them were active in at least one assay; those are over-represented in the sample as a whole. Values without a mark were called inactive. Calls of active or inactive are those of the source. Rule as the data show it: active = growth inhibition above about 70%; inactive = the rest.
# Tests used:
# [1] = NCI Yeast Anticancer Drug Screen. Data for the rad52 strain (AID 147);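 also: 0% = growth of vehicle-treated control cultures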; conditions: S. cerevisiae rad52 mutant growth inhibition, active compounds read high
# Method in brief: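 The repair-mutant yeast strain was incubated with compounds, then growth was read and inhibition derived relative to vehicle.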
# [2] = NCI Yeast Anticancer Drug Screen. Data for the wt1 strain (AID 149);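 also: 0% = growth of vehicle-treated wt1 cultures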; conditions: S. cerevisiae wt1 strain (SPY 50644) growth inhibition, active compounds read high
# Method in brief: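 Growth inhibition read against vehicle controls after compound exposure of the wt1 yeast strain.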
# [3] = NCI Yeast Anticancer Drug Screen. Data for the rad50EPP+ strain (AID 151);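 also: 0% = growth of vehicle-treated control cultures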; conditions: S. cerevisiae rad50 mutant strain, active compounds read high
# Method in brief: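 Vehicle-normalised growth inhibition; rad50EPP+ yeast strain, altered in DNA damage repair, compound-treated.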
# [4] = NCI Yeast Anticancer Drug Screen. Data for the mgt1 strain (AID 153); conditions: S. cerevisiae mgt1 mutant growth inhibition, active compounds read high
# Method in brief: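 Vehicle-normalized growth inhibition is determined in mgt1 yeast, a strain selected for a defined alteration in DNA repair or cell cycle control.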
# [5] = NCI Yeast Anticancer Drug Screen. Data for the rad50 strain (AID 155);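 also: 0% = growth of vehicle-only cultures of the same strain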; conditions: S. cerevisiae rad50 strain growth inhibition, active compounds read high
# Method in brief: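 Readout: growth inhibition relative to vehicle-treated cultures. Compound exposure was carried out in a genetically defined yeast strain deficient in DNA damage repair.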
# [6] = NCI Yeast Anticancer Drug Screen. Data for the mec2-1 strain (AID 157); conditions: S. cerevisiae mec2-1 strain, active compounds read high
# Method in brief: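 Mutant yeast (mec2-1) grown with compound; growth inhibition relative to vehicle control reported.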
# [7] = NCI Yeast Anticancer Drug Screen. Data for the rad14 strain (AID 159);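 also: 0% = growth of vehicle-treated control cultures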; conditions: S. cerevisiae rad14 strain growth inhibition, active compounds read high
# Method in brief: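 Growth inhibition vs vehicle controls; genetically altered yeast strain (DNA damage repair defect) treated with test compounds.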
# [8] = NCI Yeast Anticancer Drug Screen. Data for the sgs1 mgt1 strain (AID 161);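 also: 0% = growth of cultures given vehicle only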; conditions: S. cerevisiae sgs1 mgt1 strain, active compounds read high
# Method in brief: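 Compounds are added to genetically altered yeast, and growth is compared with cultures given vehicle alone to give percent inhibition.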
# [9] = NCI Yeast Anticancer Drug Screen. Data for the CLN2oe strain (AID 163);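 also: 0% = growth of vehicle-only control cultures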; conditions: S. cerevisiae CLN2oe strain, active compounds read high
# Method in brief: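 Compounds are applied to yeast harbouring a defined cell-cycle control change; reduced growth compared with vehicle-treated controls gives the value.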
# [10] = NCI Yeast Anticancer Drug Screen. Data for the bub3 strain (AID 167); conditions: S. cerevisiae bub3 mutant strain, active compounds read high
# Method in brief: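 Readout: yeast growth inhibition, expressed relative to vehicle-only wells. The test organism is a mutant strain from a panel with lesions in DNA repair or checkpoint genes.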
# [11] = NCI Yeast Anticancer Drug Screen. Data for the wt2 strain (AID 169);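 also: 0% = growth of vehicle-treated yeast cultures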; conditions: S. cerevisiae wt2 strain growth inhibition, active compounds read high
# Method in brief: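 Against vehicle-treated controls, the growth of yeast exposed to each compound was compared, and the inhibition was recorded.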
# [12] = NCI Yeast Anticancer Drug Screen. Data for the mlh1 strain (AID 171);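 also: 0% = growth of vehicle-treated control cultures of the same strain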; conditions: S. cerevisiae mlh1 strain growth inhibition, active compounds read high
# Method in brief: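 Measured: yeast growth. Reference: vehicle-treated controls. Organism: strain with a defined alteration affecting DNA damage repair or cell cycle control, treated with compound.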
# [13] = NCI Yeast Anticancer Drug Screen. Data for the sgs1 strain (AID 173);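 also: 0% = growth of vehicle-only control cultures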; conditions: S. cerevisiae sgs1 mutant, active compounds read high
# Method in brief: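 Each compound was added to cultures of the altered yeast strain. Growth was recorded, and inhibition was derived by comparison with vehicle controls.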
# [14] = NCI Yeast Anticancer Drug Screen. Data for the mlh1 rad18 strain (AID 175); conditions: S. cerevisiae mlh1 rad18 strain growth inhibition, active compounds read high
# Method in brief: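 Genetically defined yeast (DNA repair-deficient) exposed to compounds; growth inhibition determined relative to vehicle.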
# [15] = NCI Yeast Anticancer Drug Screen. Data for the rad18 strain (AID 177); conditions: S. cerevisiae rad18 mutant growth inhibition, active compounds read high
# Method in brief: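 Vehicle-treated cultures served as the baseline for scoring compound-induced growth inhibition in DNA-repair-mutant yeast.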
# [16] = at 5.0 µM (retest, dose inferred, filed as 0.5)
# [17] = at 50.0 µM (retest, dose inferred, filed as 5.0)
structure (smiles),measurement,setting,value
O=C(NNc1ccnc2cc(Cl)ccc12)/C(=C\c1ccccc1Cl)NC(=O)c1ccccc1,growth inhibition,[1]; at 1.2 µM,15%
same,growth inhibition,[1]; at 3.7 µM,11%
same,growth inhibition,[1]; at 11.0 µM,40%
same,growth inhibition,[1]; at 33.0 µM,38%
same,growth inhibition,[1]; at 100.0 µM,38%
same,growth inhibition,[2]; at 1.2 µM,-80%
same,growth inhibition,[2]; at 3.7 µM,-1%
same,growth inhibition,[2]; at 11.0 µM,6%
same,growth inhibition,[2]; at 33.0 µM,21%
same,growth inhibition,[2]; at 100.0 µM,28%
same,growth inhibition,[3]; at 1.2 µM,17%
same,growth inhibition,[3]; at 3.7 µM,55%
same,growth inhibition,[3]; at 11.0 µM,91% (active)
same,growth inhibition,[3]; at 33.0 µM,95% (active)
same,growth inhibition,[3]; at 100.0 µM,89% (active)
same,growth inhibition,[4]; at 1.2 µM,2%
same,growth inhibition,[4]; at 3.7 µM,23%
same,growth inhibition,[4]; at 11.0 µM,32%
same,growth inhibition,[4]; at 33.0 µM,61%
same,growth inhibition,[4]; at 100.0 µM,62%
same,growth inhibition,[5]; at 1.2 µM,-1%
same,growth inhibition,[5]; at 3.7 µM,4%
same,growth inhibition,[5]; [16],-11%
same,growth inhibition,[5]; at 11.0 µM,14%
same,growth inhibition,[5]; at 33.0 µM,33%
same,growth inhibition,[5]; [17],-18%
same,growth inhibition,[5]; at 50.0 µM,86.1% (active)
same,growth inhibition,[5]; at 100.0 µM,30%
same,growth inhibition,[6]; at 1.2 µM,-5%
same,growth inhibition,[6]; at 3.7 µM,-1%
same,growth inhibition,[6]; [16],-16%
same,growth inhibition,[6]; at 11.0 µM,-1%
same,growth inhibition,[6]; at 33.0 µM,20%
same,growth inhibition,[6]; [17],-30%
same,growth inhibition,[6]; at 50.0 µM,39.6%
same,growth inhibition,[6]; at 100.0 µM,14%
same,growth inhibition,[7]; at 1.2 µM,-2%
same,growth inhibition,[7]; at 3.7 µM,1%
same,growth inhibition,[7]; at 11.0 µM,1%
same,growth inhibition,[7]; at 33.0 µM,3%
same,growth inhibition,[7]; at 100.0 µM,0%
same,growth inhibition,[8]; [16],-8%
same,growth inhibition,[8]; [17],-37%
same,growth inhibition,[8]; at 50.0 µM,73% (active)
same,growth inhibition,[9]; at 1.2 µM,11%
same,growth inhibition,[9]; at 3.7 µM,32%
same,growth inhibition,[9]; at 11.0 µM,70% (active)
same,growth inhibition,[9]; at 33.0 µM,76% (active)
same,growth inhibition,[9]; at 100.0 µM,83% (active)
same,growth inhibition,[10]; at 1.2 µM,0%
same,growth inhibition,[10]; at 3.7 µM,14%
same,growth inhibition,[10]; [16],5%
same,growth inhibition,[10]; at 11.0 µM,50%
same,growth inhibition,[10]; at 33.0 µM,76% (active)
same,growth inhibition,[10]; [17],80% (active)
same,growth inhibition,[10]; at 50.0 µM,85.8% (active)
same,growth inhibition,[10]; at 100.0 µM,76% (active)
same,growth inhibition,[11]; at 1.2 µM,4%
same,growth inhibition,[11]; at 3.7 µM,28%
same,growth inhibition,[11]; at 11.0 µM,45%
same,growth inhibition,[11]; at 33.0 µM,38%
same,growth inhibition,[11]; at 100.0 µM,31%
same,growth inhibition,[12]; at 1.2 µM,-1%
same,growth inhibition,[12]; at 3.7 µM,0%
same,growth inhibition,[12]; at 11.0 µM,7%
same,growth inhibition,[12]; at 33.0 µM,26%
same,growth inhibition,[12]; at 100.0 µM,24%
same,growth inhibition,[13]; at 1.2 µM,1%
same,growth inhibition,[13]; at 3.7 µM,6%
same,growth inhibition,[13]; at 11.0 µM,13%
same,growth inhibition,[13]; at 33.0 µM,38%
same,growth inhibition,[13]; at 100.0 µM,38%
same,growth inhibition,[14]; [16],-13%
same,growth inhibition,[14]; [17],7%
same,growth inhibition,[14]; at 50.0 µM,90.1% (active)
same,growth inhibition,[15]; at 1.2 µM,-1%
same,growth inhibition,[15]; at 3.7 µM,10%
same,growth inhibition,[15]; at 11.0 µM,34%
same,growth inhibition,[15]; at 33.0 µM,64%
same,growth inhibition,[15]; at 100.0 µM,67%
